High-throughput results deposited in PubChem by several laboratories.
Only some compounds are listed: those with a hit (about 1.1% of all), similar ones and a draw of the others.
MIN6 prolif-1 = inducers of beta-cell replication in MIN6 cells; MIN6 cells proliferation, ATPlite luminescence, 48 h; cells starved in 0.2% serum; 100% = growth in 10% serum; proliferation, % at 10 µM; hit rate 0.29% among 330,000; AID 2380;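 active means compounds whose signal lies at least 3.5 SD above the mean of all wells on their plate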;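 further: 0% = DMSO-treated cells in low-serum medium and 100% = 10% serum control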
APOBEC3A inh = blocks human APOBEC3A ssDNA deamination. P31941. recombinant A3A, FAM/TAMRA ssDNA deamination fluorescence. inhibition, % at 20 µM. hit rate 0.41% among 330,000. AID 493011;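 active means at least 40% inhibition at 20 µM here, with at most 30% in a related deaminase screen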;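 further: plate controls were A3A with DMSO for no effect and wells lacking A3A enzyme for full effect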
Target sequence (P31941 whole entry, looked up): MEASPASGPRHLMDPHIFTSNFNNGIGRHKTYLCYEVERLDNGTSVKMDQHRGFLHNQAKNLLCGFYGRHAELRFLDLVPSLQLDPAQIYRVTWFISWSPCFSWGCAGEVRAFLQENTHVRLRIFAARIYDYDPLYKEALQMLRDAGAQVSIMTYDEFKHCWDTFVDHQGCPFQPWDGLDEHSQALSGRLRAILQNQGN
Bfl-1 A1 inh = inhibitors of the anti-apoptotic protein A1, read as caspase activation; MEF A1-2A-BIM cells, Caspase-Glo 3/7 luminescence, 3 h; percent of clofoctol response, vehicle zero; caspase activation, % (concentration not given with the values); hit rate 0.066% among 330,000; AID 2462;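 active means over half of replicate activation scores above 10%, or exactly half above 10 with the replicate mean above 10; inconclusive means replicate mean below 10 yet half the replicates above 10; inactive means over half of replicates below 10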
APOBEC3G inh = APOBEC3G (human) deaminase inhibition | Q9HC16 | recombinant A3G, ssDNA deamination FAM/TAMRA fluorescence | inhibition, % at 20 µM | hit rate 0.28% among 330,000;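 active means inhibition of at least 40% at 20 µM, with no more than 30% in the related APOBEC3A deaminase screen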;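 further: plate controls were DMSO wells with A3G for no effect and wells lacking A3G enzyme for full effect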
Target sequence (Q9HC16 whole entry, looked up): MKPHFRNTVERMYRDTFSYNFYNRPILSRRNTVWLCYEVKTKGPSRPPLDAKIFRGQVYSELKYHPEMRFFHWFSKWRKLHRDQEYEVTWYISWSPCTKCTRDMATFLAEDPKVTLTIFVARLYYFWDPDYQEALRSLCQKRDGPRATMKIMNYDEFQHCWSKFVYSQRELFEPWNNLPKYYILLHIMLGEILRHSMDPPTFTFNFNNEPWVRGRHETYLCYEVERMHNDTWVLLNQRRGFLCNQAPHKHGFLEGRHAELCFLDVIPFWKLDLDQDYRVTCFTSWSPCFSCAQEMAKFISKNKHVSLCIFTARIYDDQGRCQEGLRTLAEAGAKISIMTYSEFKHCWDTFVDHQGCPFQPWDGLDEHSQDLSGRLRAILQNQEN
MIN6 prolif-2 = confirmation of inducers of beta-cell replication in MIN6 cells. shares compounds with MIN6 prolif-1. MIN6 beta-cell proliferation, ATPlite luminescence, 48 h; cells kept in 0.2% serum; scaled between 0.2% and 10% serum. proliferation increase, % at 50 µM. 920 tested, under 10 active. AID 463095;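 active means proliferation increase above 40% at any of the four tested concentrations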
The depositor's hits bear a star; ? = inconclusive; nt = not tested or not shown.

SMILES | MIN6 prolif-1 | APOBEC3A inh | Bfl-1 A1 inh | APOBEC3G inh | MIN6 prolif-2
CC1(C)CC2CC(C)(CN2C(=O)COC(=O)c2cccc([N+](=O)[O-])c2)C1 (stereo not drawn) | 7.4* | 7 | 1 | 0 | -1
O=c1cc(-c2ccccc2)nc2n1Cc1ccccc1-2 | -1 | 2 | 0 | -4 | nt
CCN(CC)S(=O)(=O)c1ccc2oc(Nc3ccc(OC)cc3)nc2c1 | -1 | -3 | -1 | -9 | nt
O=C(CN1C(=O)S/C(=C/c2cccs2)C1=O)N1CCCC1 | 10* | -4 | 1 | -5 | 3
CCOc1ccc(-c2nc(-c3cccnc3)no2)cc1OCC | 9.7* | 1 | 0 | -5 | -1
CCOC(=O)Cc1csc(NC(=O)c2ccc3ncsc3c2)n1 | -1 | -6 | -1 | -5 | nt
O=[N+]([O-])c1ccc(-n2nnnc2CN2CCCCC2)cc1 | 9.3* | -5 | 0 | -7 | 6
O=C(O)c1ccc(Cl)c(S(=O)(=O)NCC2CCCO2)c1 (stereo not drawn) | 7.3* | 9 | 1 | -3 | 1
CCCNC(=O)c1n[nH]c(=O)c2ccccc12 | 5.6* | 0 | 1 | -1 | 2
CCC(C)N(C(=O)CSc1ncnc2sccc12)C1CCS(=O)(=O)C1 (stereo not drawn) | 14* | -4 | 0 | -9 | 4
COC(=O)Cn1c(C)c(/C=C/c2cc[n+](C)cc2)c2ccccc21 | 0 | 80 | 0 | 31 | nt
CCC(=O)N1N=C(c2cccs2)CC1c1ccc(C)cc1 (stereo not drawn) | 7.8* | -5 | -2 | -9 | -6
COc1ccc(S(=O)(=O)Cc2ccc(C(=O)NCCc3cc(OC)ccc3OC)o2)cc1 | 7.5* | 1 | 1 | 0 | 1
Cc1ccc(S(=O)(=O)N2CCN(C(=O)/C=C/c3ccco3)CC2)cc1 | -1 | 23 | 2 | -2 | nt
CCN(CCn1cccn1)Cc1nc(-c2ccc(OC)cc2)no1 | 7.2* | 2 | 0 | -5 | -2
Cc1ccc(S(=O)(=O)N2CCN(C(=O)c3nn(C(C)C)c(=O)c4ccccc34)CC2)cc1C | 5.4* | -3 | 0 | -4 | -5
CCOC(=O)c1c(C)c2c(=O)[nH]cnc2n1-c1ccccc1 | 9.8* | -2 | 1 | -7 | 12
Cc1cc(C(=O)OCc2nc3ccccc3s2)c(C)o1 | 8.7* | 0 | -1 | 1 | -4
CC1=CC(=C(C#N)c2nc3ccccc3s2)C=C(C)N1CC1CCCO1 (stereo not drawn) | -5 | 2 | 0 | -2 | nt
COc1ccc2c(c1)c(=O)oc1cc(OCC(=O)N3CCCC(C)C3)ccc12 (stereo not drawn) | -3 | 8 | 0 | -5 | nt
CO/N=C(/c1nonc1N)N1CCN(c2ccc([N+](=O)[O-])cc2)CC1 | 11* | 1 | 1 | -6 | 2
Cc1c(OCc2ccc([N+](=O)[O-])cc2)ccc2c3c(c(=O)oc12)CCC3 | 0.0* | 4 | 0 | -3 | nt
CC1(C)CC2CC(C)(CN2C(=O)COC(=O)c2cccc(O)c2)C1 (stereo not drawn) | 4 | 5 | 0 | 5 | nt
Cc1ccccc1NS(=O)(=O)c1ccc(C(=O)NCC(c2ccco2)N(C)C)cc1 (stereo not drawn) | 12* | 0 | 1 | -11 | -3
Cc1ccc(NC(=O)c2ccc(N/N=C/c3cccc(O)c3)c([N+](=O)[O-])c2)cc1 | -5 | 0 | 36* | -4 | nt
SMILES | MIN6 prolif-1 | APOBEC3A inh | Bfl-1 A1 inh | APOBEC3G inh | MIN6 prolif-2
O=C(O)c1ccc(/C=N/N2CCN(c3ccccc3)CC2)cc1 | -2 | -2 | -7 | -3 | nt
CCOC(=O)/C(C#N)=C1/C=C(C)c2ccccc2N1 | 7.1* | 5 | 0 | -9 | -1
CCOC(=O)C1=C(COC(=O)[C@@H](NC(=O)c2cccc(C)c2)C(C)C)NC(=O)NC1C (stereo partly drawn) | -2 | -2 | 1 | -4 | nt
O=C(O)c1ccc(N=Nc2c(O)ccc3ncccc23)cc1 | -1 | 20 | -9 | 24 | nt
S=c1[nH]nc(-c2ccccn2)n1/N=C/c1cccs1 | 0 | -2 | 0 | -12 | nt
CCOC(=O)c1c(C)[nH]c(C)c1C(=O)COC(=O)c1cccc(S(=O)(=O)NC)c1 | 11* | -2 | 0 | -3 | 0
Cc1cccc(OCC(=O)Nc2ccc3c(c2)nc2n3CCOC2)c1 | 4 | -4 | 1 | 0 | nt
O=C(CN1CCCC1)Nc1c(C(=O)C2CC2)oc2ccccc12 | 7.1* | -5 | 2 | -10 | -4
CC(NC(=O)OC(C)(C)C)C(=O)Oc1cc2oc(=O)cc(-c3ccccc3)c2cc1Cl (stereo not drawn) | 5.9* | -1 | 0 | 0 | -6
CCN1CN(CCc2ccccc2)CNC1=S | 9.3* | -2 | -1 | -5 | -3
COc1cccc(NC(=O)CN2C(=O)NC(c3ccccc3)(c3ccccc3)C2=O)c1 | 0 | -3 | 0 | -5 | nt
Cc1ccc(NC(=O)[C@@H]2CCCN2S(=O)(=O)c2ccc(Cl)cc2)cc1 | -1 | -2 | 0 | -6 | nt
CN(C)c1ccc(C(=O)c2ccccc2)cc1 | -2 | 0 | -5 | -5 | nt
CCN1CNC(=S)N(CCc2ccccc2)C1 | 0 | 7 | 0 | 5 | nt
C=CCOc1ccc(-c2nc3c(c(=O)[nH]c(=O)n3CCCC)n2C)cc1OC | 12* | 2 | 1 | -3 | 2
N#Cc1ccc(OCC(=O)NCC2COc3ccccc3O2)cc1 (stereo not drawn) | 11* | -4 | 0 | -8 | -1
O=C(Nc1nccs1)C1CCN(S(=O)(=O)c2ccccc2)CC1 | -2 | -2 | 1 | -10 | nt
CCN1CCN(c2sc(S(C)(=O)=O)nc2S(=O)(=O)c2ccc(C)cc2)CC1 | 16* | -6 | -2 | -7 | -3
CCOCCCNc1nc(=S)[nH]c2cc(OC)c(OC)cc12 | 7.2* | -4 | 0 | -5 | 0
CCCS(=O)(=O)N1CCN=C1SCc1cccc(C)c1 | -2 | -4 | 1 | -3 | nt
COc1ccccc1CNC(=O)C(NS(=O)(=O)c1cccc2nsnc12)C(C)C (stereo not drawn) | -3 | -9 | 1 | -7 | nt
CC1=C(c2ccccc2)C(=S)NC(C)(C)C1 | 5.6* | 4 | 1 | -3 | -2
CCOc1ccc(CN(C)C(=O)c2ccc(S(=O)(=O)N(C)c3ccccc3OC)cc2)cc1 | -7 | 0 | 0 | -3 | nt
COC(=O)c1ccc(OC(=O)c2ccccn2)cc1 | 6.5* | 6 | -1 | -1 | 0
COc1ccc(C(=O)N/C(=C\c2ccccc2)C(=O)Nc2ccccc2C(=O)O)cc1 | 2 | -1 | 0 | -2 | nt
COc1cc(CC(=O)OCc2ccccc2F)cc(OC)c1OC | -3 | -5 | 0 | -15 | nt
